The text below walks through data of PubChem BioAssay (NCI).

This is part of a sample that, as a whole, favours compounds with a hit. Of some 83,000 tested, about 20% had one in any assay.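 For each line, cells grew in 96-well plates with the test compound present at a single concentration for 48 hours.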 Calls of active or inactive are those of the source. The calls were made as follows: active = growth percent below 10; inactive = the rest.

In one assay the test system is HCT-116 colon. In words: NCI-60 one-dose screen, 48 h (100 = growth as untreated, 0 = no growth, -100 = all killed). The conditions noted are these: 10 µM unless noted.
As for `S=c1[nH]cccc1-c1nnc2n1Nc1nc3ccccc3cc1CS2`, the growth is 94.9% (inactive).
For `O=C(Nc1cccc(Cl)c1)c1cc(Cl)ccc1O`, the growth was 6.01% (active).
On the same count and under the same terms, under `CCc1c(Nc2ccc(C)cc2)[nH]c(N)nc1=S` stands 98.3% (inactive).
`CC(=O)N1N=C(c2cccc(Nc3ccncc3)c2)CC1c1ccccc1` (configuration not stated): the growth is -24.4% (active).
For the molecule `CCN(CC)CCCC(C)Nc1cc(-c2cccc(OC(F)(F)F)c2)nc2ccc(N3CCCC3)cc12` (configuration not stated), the growth is -53.7% (active).
Same read-out and setting: under `COc1ccc(C(=O)/C=C/c2ccc(OCc3ccccc3)c(OC)c2)cc1OC` stands 18.2% (inactive); under `CC[C@H](C)[C@@H]1NC(=O)[C@H](Cc2ccc(O)cc2)N(C)C(=O)[C@H](Cc2ccccc2)NC(=O)CN(C)C(=O)[C@@H]2CCCN2C(=O)[C@@H](Cc2ccccc2)N(C)C(=O)[C@H](CC(C)C)NC1=O`, 1.24% (active).
For `NC(=S)N/N=C/c1ccc(OC(=O)COc2cc(Cl)c(Cl)cc2Cl)cn1`, the growth is 67.9% (inactive).
Take `COc1ccccc1Nc1cc(O)c2c(=O)cc(-c3ccccc3)oc2c1`: the growth is 14.1% (inactive).
As to `O=c1[nH]nc(-c2ccc(Cl)cc2)cc1Cc1cccc([N+](=O)[O-])c1`, the growth is 100% (inactive).
On to `COc1ccc(C(=O)c2cc3c(N)c(C(=O)Nc4ccc(Cl)cc4)sc3nc2C)cc1`, for which the growth is 54.6% (inactive).
With `O=CNc1cc(Cl)cc(Cl)c1`, the growth is 100% (inactive).
Same read-out and setting: as for `O=C(Nc1ccc(Cl)cc1)Nc1ccc(Cl)c(Cl)c1`, the figure is 5.23% (active).
Regarding `c1ccc(-c2nn(-c3ccccc3)[n+](-c3cccc4ccccc34)n2)cc1`, the growth was 7.65% (active).
Turning to `Fc1ccc(C2CC(c3cccc(Nc4ccncc4)c3)=NN2c2ccc(Cl)cc2)cc1` (configuration not stated), the growth is 101% (inactive).
Same read-out and setting: under `O=C1Nc2cc(-c3ccncc3)ccc2/C1=C/c1ccc[nH]1` stands 57.2% (inactive); under `CC1=CC2(C)/C=C(C)/C=C\CC(O)/C=C3/C=CC(=C4C(=O)OC2(CC1C)C4=O)OC3` (configuration not stated), -100% (active).
As for `COc1ccc(C(=O)/C=C/c2cn(Cc3ccc(Cl)cc3)c3ccccc23)cc1`, the growth was -77.5% (active).
Turning to `CC(C)(C#N)N1CCN(c2ccccc2Cl)CC1`, the growth is 98.4% (inactive).
As to `CN1CCN(c2cc(F)c(NC3=C(Cl)C(=O)c4ncccc4C3=O)c(F)c2)CC1`, the growth is -69.7% (active).
Consider `CC(=O)[C@@H]1CC[C@]2(C(=O)n3ccnc3)CC[C@]3(C)[C@H](CC[C@@H]4[C@@]5(C)Cc6c([nH]c7ccccc67)C(C)(C)[C@@H]5CC[C@]43C)[C@@H]12`, for which the growth is 83.9% (inactive).
Same read-out and setting: under `CC(C)CCSc1nc(NNC(N)=O)c(C#N)c(-c2ccccc2)n1` stands 38.3% (inactive).
Still for that read-out and setting: as for `Nc1c(Cl)cc([N+](=O)[O-])cc1Br`, the figure is 105% (inactive); as for `CC1(C)CN(c2cnc(C(=O)Nc3cc(F)cc4cccnc34)cn2)CCN1`, 11.4% (inactive); as for `O=C(CNCCO)Nc1ccc2ncnc(Nc3ccc(OCc4cccc(F)c4)c(Cl)c3)c2c1`, 64.3% (inactive).
Still for that read-out and setting: under `N#Cc1c(Nc2ccccc2)nn2cc(-c3nc4ccccc4s3)c(N)nc12` stands 76.4% (inactive).
In the case of `COc1ccc(C(O)c2cc3c(N)c(C(=O)Nc4ccccc4)sc3nc2C)cc1` (configuration not stated), the growth is 6.95% (active).
Take `Cc1cc(NC(=O)c2cnc(N3CCN(CCOCCOCCOCCOCCC(=O)N[C@H](C(=O)N4C[C@H](O)C[C@H]4C(=O)N[C@@H](C)c4ccc(-c5scnc5C)cc4)C(C)(C)C)CC3)cn2)c2ncccc2c1`: the growth is -60.3% (active).
Take `NC(=O)CN1CCN(c2ccccc2Cl)CC1`: the growth was 100% (inactive).
As to `c1ccc(-c2nn(-c3ccccc3)[n+](-c3ccccc3-c3ccccc3)n2)cc1`, the growth was 7.4% (active).
As for `O=C(N/N=C/c1cccnc1)c1ccccc1Nc1cccc(C(F)(F)F)c1`, the growth is 85.9% (inactive).
As for `O=C(Nc1cccc(C2=NCCN2)c1)c1ccc(OCCCOc2ccc(C(=O)Nc3cccc(C4=NCCN4)c3)cc2)cc1`, the growth is 6.6% (active).
Consider `O=S(=O)(NCCCNc1nccc(-c2c(-c3ccc(F)c(O)c3)nc3sccn23)n1)c1ccc(F)cc1`, for which the growth is 0.843% (active).
In the case of `CCc1c(Nc2ccc(C)cc2)nc(N)[nH]c1=O`, the growth is 98.6% (inactive).
With `O=C(Nc1ccc2ncnc(Nc3ccc(Oc4cccc(F)c4)c(Cl)c3)c2c1)c1ccc(CN2CCOCC2)cc1`, the growth was 13.7% (inactive).
Consider `Cc1ccc(Nc2cc(=S)nc(N)[nH]2)cc1C`, for which the growth was 90.1% (inactive).
As for `COc1ccc(Nn2c(SCC(=O)Nc3nc(-c4ccc(Cl)cc4)cs3)nc(C)c2C)cc1`, the growth was 27.8% (inactive).
Same read-out and setting: under `CC(O)(CO)c1ccccc1` (configuration not stated) stands 98.3% (inactive).

For another assay, the system named is HCC-2998 colon. Described as above. The conditions noted are these: 10 µM unless noted.
For `S=c1[nH]cccc1-c1nnc2n1Nc1nc3ccccc3cc1CS2`, the growth was 98.5% (inactive).
For the molecule `CC(=O)N1N=C(c2cccc(Nc3ccncc3)c2)CC1c1ccccc1` (configuration not stated), the growth was 103% (inactive).
In the case of `CCN(CC)CCCC(C)Nc1cc(-c2cccc(OC(F)(F)F)c2)nc2ccc(N3CCCC3)cc12` (configuration not stated), the growth was -58.2% (active).
For the molecule `CC[C@H](C)[C@@H]1NC(=O)[C@H](Cc2ccc(O)cc2)N(C)C(=O)[C@H](Cc2ccccc2)NC(=O)CN(C)C(=O)[C@@H]2CCCN2C(=O)[C@@H](Cc2ccccc2)N(C)C(=O)[C@H](CC(C)C)NC1=O`, the growth is -23.9% (active).
Still for that read-out and setting: under `NC(=S)N/N=C/c1ccc(OC(=O)COc2cc(Cl)c(Cl)cc2Cl)cn1` stands 63.7% (inactive); under `COc1ccccc1Nc1cc(O)c2c(=O)cc(-c3ccccc3)oc2c1`, 71.9% (inactive).
In the case of `O=c1[nH]nc(-c2ccc(Cl)cc2)cc1Cc1cccc([N+](=O)[O-])c1`, the growth was 130% (inactive).
Regarding `COc1ccc(C(=O)c2cc3c(N)c(C(=O)Nc4ccc(Cl)cc4)sc3nc2C)cc1`, the growth is 91.6% (inactive).
As for `c1ccc(-c2nn(-c3ccccc3)[n+](-c3cccc4ccccc34)n2)cc1`, the growth is 20.8% (inactive).
For `Fc1ccc(C2CC(c3cccc(Nc4ccncc4)c3)=NN2c2ccc(Cl)cc2)cc1` (configuration not stated), the growth was 16.7% (inactive).
As to `O=C1Nc2cc(-c3ccncc3)ccc2/C1=C/c1ccc[nH]1`, the growth is 72.2% (inactive).
The same measure, in the same setting: as for `COc1ccc(C(=O)/C=C/c2cn(Cc3ccc(Cl)cc3)c3ccccc23)cc1`, the figure is 59.7% (inactive); as for `CC(C)(C#N)N1CCN(c2ccccc2Cl)CC1`, 91.4% (inactive); as for `CN1CCN(c2cc(F)c(NC3=C(Cl)C(=O)c4ncccc4C3=O)c(F)c2)CC1`, 61.9% (inactive).
On the same count and under the same terms, under `CC(=O)[C@@H]1CC[C@]2(C(=O)n3ccnc3)CC[C@]3(C)[C@H](CC[C@@H]4[C@@]5(C)Cc6c([nH]c7ccccc67)C(C)(C)[C@@H]5CC[C@]43C)[C@@H]12` stands 109% (inactive); under `CC(C)CCSc1nc(NNC(N)=O)c(C#N)c(-c2ccccc2)n1`, 102% (inactive).
As for `Nc1c(Cl)cc([N+](=O)[O-])cc1Br`, the growth is 93.7% (inactive).
Consider `CC1(C)CN(c2cnc(C(=O)Nc3cc(F)cc4cccnc34)cn2)CCN1`, for which the growth is 92.2% (inactive).
Consider `O=C(CNCCO)Nc1ccc2ncnc(Nc3ccc(OCc4cccc(F)c4)c(Cl)c3)c2c1`, for which the growth is 97% (inactive).
As for `N#Cc1c(Nc2ccccc2)nn2cc(-c3nc4ccccc4s3)c(N)nc12`, the growth was 88% (inactive).
With `COc1ccc(C(O)c2cc3c(N)c(C(=O)Nc4ccccc4)sc3nc2C)cc1` (configuration not stated), the growth was 9.2% (active).
Same read-out and setting: under `Cc1cc(NC(=O)c2cnc(N3CCN(CCOCCOCCOCCOCCC(=O)N[C@H](C(=O)N4C[C@H](O)C[C@H]4C(=O)N[C@@H](C)c4ccc(-c5scnc5C)cc4)C(C)(C)C)CC3)cn2)c2ncccc2c1` stands -80.6% (active).
`NC(=O)CN1CCN(c2ccccc2Cl)CC1`: the growth is 101% (inactive).
Consider `c1ccc(-c2nn(-c3ccccc3)[n+](-c3ccccc3-c3ccccc3)n2)cc1`, for which the growth is 18.9% (inactive).
Consider `O=C(N/N=C/c1cccnc1)c1ccccc1Nc1cccc(C(F)(F)F)c1`, for which the growth was 101% (inactive).
In the case of `O=C(Nc1cccc(C2=NCCN2)c1)c1ccc(OCCCOc2ccc(C(=O)Nc3cccc(C4=NCCN4)c3)cc2)cc1`, the growth is -13.3% (active).
As to `O=S(=O)(NCCCNc1nccc(-c2c(-c3ccc(F)c(O)c3)nc3sccn23)n1)c1ccc(F)cc1`, the growth was 4.68% (active).
Take `O=C(Nc1ccc2ncnc(Nc3ccc(Oc4cccc(F)c4)c(Cl)c3)c2c1)c1ccc(CN2CCOCC2)cc1`: the growth was 69% (inactive).
Turning to `COc1ccc(Nn2c(SCC(=O)Nc3nc(-c4ccc(Cl)cc4)cs3)nc(C)c2C)cc1`, the growth was 54.2% (inactive).
